# SNCA viab count – GF-AFC viability counterscreen for inhibitors of alpha-synuclein gene (SNCA) expression; HEK-293-SNCA-luc viability, GF-AFC fluorescence, 24 h; Potency, µM (series often up to 57.1 µM), inactives show top-dose activity change, negative = cytotoxicity, most hits filed as cytotoxic; hit rate 0.12% among 150,000; AID 1671193, 2021;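 also: potency is read from the fitted curve at half-maximal effect; 0% = DMSO-treated cells and -100% = medium-only wells without cells; nearly all actives have a fitted effect of over 30% in size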
#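 Cytotoxicity counterscreen: after 24 h compound treatment of genome-edited SNCA-luciferase HEK-293 cells, live-cell protease substrate GF-AFC read by fluorescence after 30 min; activity scaled between DMSO (0%) and medium-only (-100%), curves Hill-fitted.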
# KDM5B inhibitor – Primary screen for KDM5B Histone Demethylases FDH-coupled qHTS | Lysine-specific demethylase 5B (Homo sapiens), Q9UGL1 | KDM5B demethylase, FDH-coupled NADH fluorescence (FDH is formaldehyde dehydrogenase) | Potency, µM (series often up to 57.7 µM), most hits filed as inhibitors | hit rate 2.6% among 220,000; also: potency is read from the fitted curve at half-maximal effect; 0% is about no effect; nearly all actives have a fitted effect of over 70% in size
#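 qHTS format, multiple compound concentrations. Buffer 50 mM HEPES pH 7.5/0.01% Tween-20; 200 nM KDM5BΔAP final; 10 min compound preincubation; substrate-mix levels 12.5 µM peptide, 25 µM α-KG, 0.25 mM NAD⁺; 30 min RT; ΔRFU.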
# IP6K1 inhibitor – Primary qHTS assay for small molecule inhibitors of Inositol hexaphosphate kinase 1 (IP6K1); Inositol hexakisphosphate kinase 1 (Homo sapiens), Q92551; IP6K1 kinase, ADP-Glo luminescence, 2 h; stronger effect = lower value; activity change, % (series mostly up to about 58 µM); hit rate 0.81% among 140,000; AID 1645851, 2021; in the data active = activity change below about -25%; also: % is scaled to controls: 0 for no effect and ±100 for the full control effect
#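 ADP-Glo luminescence measures ADP made by human IP6K1 during a 2 h RT reaction with ATP/IP6 (mix at 1.3 mM/130 uM); top library doses 57.5 and 19.1 uM final.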
# SNCA expr inh – Primary qHTS assay for inhibitors of alpha-synuclein gene (SNCA) expression; HEK-293 SNCA-luciferase knock-in, luminescence, 24 h; Potency, µM (titrated, usually from 57.2 µM), for inactives: at the highest dose activity change, negative = inhibition, most hits filed as inhibitors; hit rate 0.17% among 140,000;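 also: potency is read from the fitted curve at half-maximal effect; plate controls were DMSO cells for no effect and cell-free wells for full effect; nearly all actives have a fitted effect of over 45% in size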
# Starred values were filed as active, the others as inactive; i = inactive; ? = inconclusive; · = not tested or not shown; ! = not confirmed by another sample; [ ] = remark or other dose. The list is not random: actives were taken first. Their share in the collection is about 2.8%. Unless noted, calls follow the shape of the dose curve; as a rule, active = well fitted curve in the direction sought with a large enough effect; inconclusive = small, poorly fitted or top-dose-only effect, or another doubt; inactive = no such curve, though single readings can be large; an effect the other way counts as inactive or inconclusive.
SMILES,SNCA viab count,KDM5B inhibitor,IP6K1 inhibitor,SNCA expr inh
CN(C)C[C@@H]1CN(c2ncccn2)C[C@H]1NC(=O)COc1ccc(F)cc1,-12%,?,6,-12%
CC(C)CNC(=O)N1CCC(F)(C(=O)NCc2ccccc2)CC1,8%,·,13,?
CN1CC2(CCCN(C(=O)c3ccc(OC(F)F)cc3)CC2)OC1=O (configuration not stated),-3%,i,10,8%
CCc1ccc(CN2CC3ON=C(C(=O)O)C3C2)cc1 (configuration not stated),6%[87.6 µM],112µM*,-2,-17%[87.6 µM]
CNC(=O)c1cc(-c2ccc(N3CCOCC3)cc2)cc2c1OCCN2Cc1cccnc1,9%,i,-8,-26%
COc1ccc(-c2nccc3c(=O)cc(N4CCN(C)CC4)oc23)cc1OC,10%[87.6 µM],i,-20,-8%[87.6 µM]
CC1(C(=O)NCc2cnccn2)CCCc2cnc(NCc3ccccc3)nc21 (configuration not stated),8%[87.6 µM],i,-2,-26%[87.6 µM]
COCc1cc(C[C@@H]2CC[C@H](O)[C@@H](CNCc3ccccc3OC)O2)no1,0%[87.6 µM],i,-3,18%[87.6 µM]
CC1=C(C(=O)OC2CCCCCC2)C(c2c(Cl)cccc2Cl)CC(=O)N1 (configuration not stated),-7%,i,14,?
O=C(c1cccc(-n2cnnc2)c1)N1CCCC(O)(CN2CCCC2)C1 (configuration not stated),-2%,?,8,21%
COc1ccc(COCC(O)CSc2nncs2)cc1OC (configuration not stated),·,i,·,·
CCCc1noc(-c2cccn3c(CNC(=O)CC4CCCCC4)nnc23)n1,2%,?,18,18%
C=C1C(=O)[C@@]23C(CC[C@@H]1[C@H]2O)[C@@]12CO[C@]3(O)[C@@H](O)[C@@H]1C(C)(C)CC[C@@H]2O (some centres not stated),30µM*,·,-1,34µM*
CC(C)c1noc(-c2ccn3c(CNC(=O)c4ccco4)nnc3c2)n1,-20%,28µM*,3,-19%
Cc1cn2nc(C(=O)Nc3ccc4c(c3)OCCO4)cc2c(N2CCSCC2)n1,-6%,32µM*,12,-12%
C[C@H](C(=O)N1CCCC1)C1CC[C@@]2(C)Cc3sc(-c4ccccc4)nc3[C@@H](C)[C@@H]2[C@H]1O (some centres not stated),2%,32µM*,-9,4.5µM*
Cc1cc(Nc2cc(N3CCN(C)CC3)nc(/C=C/c3ccccc3)n2)n[nH]1,30µM*,·,-2,·
COc1ccccc1N1CCN(S(=O)(=O)c2c(C)sc3ncn(CC(=O)Nc4ccc(C(F)(F)F)cc4)c(=O)c23)CC1,3%,i,13,-2%
Cn1c2c(c3cc(F)ccc31)CN(C(=O)Nc1ccccc1)CC2,3%,?,-3,19%
COc1ccc(CC(=O)Nc2ccc3ncnc(N4CCCC4)c3c2)c(Cl)c1,-7%,?,2,8%
COc1ccc(OCC2(C)COc3ccc(C(=O)NCCc4ccccc4)cc3N2)cc1 (configuration not stated),-4%[87.6 µM],32µM*,4,-26%[87.6 µM]
COc1ccc(CN[C@H]2C[C@H]3C(=O)NC[C@@H](CCC(=O)NCc4ccccc4)N3C2)cc1,-2%,35µM*,4,27%
CCn1c(CNC(=O)c2ccc3c(c2)OCO3)nnc1SCC(=O)c1ccc(F)cc1,·,i,·,·
O=S(=O)(Cc1ccccc1F)N1CCC(c2noc(-c3cccnc3)n2)C1 (configuration not stated),16%,i,7,4%
CCc1noc(-c2cccn3c(CNC(=O)c4c(F)cccc4Cl)nnc23)n1,-5%,28µM*,35,-15%
SMILES,SNCA viab count,KDM5B inhibitor,IP6K1 inhibitor,SNCA expr inh
CCN(CC)Cc1cnc2c(C(=O)NC3CCC3)cnn2c1,-1%,?,-2,0%
O=C([C@H]1CCC[C@@H](O)C1)N1CCN(C2Cc3ccccc3C2)CC1,6%,i,17,7%
Cc1noc2c(-c3ccsc3)cc(-c3cccnc3)nc12,7%[87.6 µM],?,-9,-16%[87.6 µM]
C=CCOc1cccc(/C=N/NC(=O)C(C)O)c1 (configuration not stated),·,i,·,·
Cc1cc(C(=O)NCC23CCCC=C2NC(=O)CC3)n(C)n1 (configuration not stated),7%,i,-6,24%
CCn1cc(S(=O)(=O)N2CCC3(CCC3OC)CC2)cn1 (configuration not stated),-6%,i,12,-11%
COc1ccc(-c2ccc3nc(-c4ccc(F)c(F)c4)oc3c2)c(OC)c1OC,3%,i,0,-1%
Cn1nc(C(=O)N2CCc3nc4cc[nH]n4c(=O)c3C2)c2ccccc21,4%,32µM*,6,48%
CNc1ccc(C)cc1C(=O)N1CCN(C)C2(CCN(C)CC2)C1,14%,20µM*,-13,22%
O=C(NC1CC(c2nnc(CO)n2C2CC2)C1)c1cccn2cnnc12 (configuration not stated),-5%,28µM*,8,13%
COCCNC(=O)c1ccc2c(c1)N(C)C(CC(=O)NC(C)(C)CO)CO2 (configuration not stated),6%,32µM*,2,3%
O=C(NCc1cccc(Cl)c1)c1ccc2nnc(-c3cc(C(F)(F)F)cc(C(F)(F)F)c3)n2c1,-28%,·,-2,?
Cc1nn2c(c1-c1cccnc1N1CCOCC1)N(Cc1ccc3c(c1)CCO3)CCC2,-2%[87.6 µM],25µM*,9,3%[87.6 µM]
COc1cccc([C@H]2CN(C(=O)c3c(C)nn4c(C)cc(C)nc34)C[C@@H]2N)c1,0%,28µM*,-11,2%
COc1ccc(CN2CCOc3nc(-c4cccc(NC(C)=O)c4)ncc3C2=O)cc1,-2%[87.6 µM],?,4,11%[87.6 µM]
Cc1oc(-c2ccccc2)nc1Cn1ccn2nc3c(c2c1=O)CCCC3,2%,28µM*,-6,-4%
O=C1N(Cc2ccccc2F)CCOC12CCN(Cc1ccccc1F)CC2,3%[87.6 µM],16µM*,-5,-22%[87.6 µM]
COC1CCCN(c2ncccc2-c2cc(-c3ccccc3)nc3c(C)noc23)C1 (configuration not stated),?,40µM*,1,-7%[87.6 µM]
O=c1c2nc(-c3ccsc3)ccc2ncn1-c1ccccc1,11%[87.6 µM],40µM*,3,137%[87.6 µM]
Cc1ccc(C(O)Cn2ccn3nc(-c4ccc(F)cc4)cc3c2=O)cc1 (configuration not stated),5%,14µM*,2,-10%
Cc1nonc1C1CCCN1c1ccc(-c2nc(COc3ccccc3)no2)cn1 (configuration not stated),-7%,28µM*,-11,13%
CN1CCOc2c(C(=O)NCc3cccnc3)cc(-c3ccccc3O)cc21,-16%[87.6 µM],32µM*,-18,-15%[87.6 µM]
Cc1ccc(-c2nc(C(=O)N3CCN(c4ccccc4C)CC3)no2)cc1,7%,?,3,-1%

# Assay outcomes as filed in PubChem.
